Assay outcomes deposited in PubChem by Broad Institute.
Many of the other results were omitted from the sample, so hits are more common in it than they were.
IDE exosite FP – exo-site inhibitors of human insulin-degrading enzyme | purified IDE, FL-6b probe fluorescence polarization; hits give low values | 17,000 compounds, 6.3% hits | P14735 | z-score at 20 µM | AID 1259349;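 active = z-score of -3 or lower, meaning strong loss of probe binding signal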;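 note: His-tagged human IDE residues 42-1019 made in E. coli with 30 nM FL-6b probe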
* = called active by the depositor; ! = not confirmed by another sample.

SMILES | IDE exosite FP
N#C[C@@H]1N[C@H](CO)[C@H]1c1ccc(-c2cccc(F)c2)cc1 | -1.46
COc1cccc(-c2ccc(C3[C@H]4CNC[C@@H]3N4C(=O)Nc3cc(F)ccc3F)cc2)c1 (stereo not given in full) | 3.67
C[C@H](CO)N1C[C@H](C)[C@@H](CN(C)S(C)(=O)=O)Oc2cc(-c3ccncc3)ccc2S1(=O)=O | 0.336
NCC[C@@H]1CC[C@@H](NC(=O)Cc2ccncc2)[C@@H](CO)O1 | 3.07
C[C@@H]1CN([C@H](C)CO)C(=O)c2cc(-c3cccc(C#N)c3)cnc2O[C@@H]1CN(C)C(=O)C1CCOCC1 | -0.207
CCCNC(=O)N1CC(=O)N2[C@H](CO)[C@@H](c3ccc(C#Cc4cccc(OC)c4)cc3)[C@@H]2C1 | -2.99
O=C1CNC[C@H]2[C@@H](c3ccc(C#Cc4cccnc4)cc3)[C@@H](CO)N12 | 0.195
OC[C@@H]1[C@H](c2ccc(C#Cc3ccccc3F)cc2)[C@H]2CN(CC3CCOCC3)CCCCN12 | -2.26
CCCNC(=O)N1[C@@H]2CNC[C@H]1C2c1ccc(-c2ccc(C)cc2)cc1 (stereo not given in full) | -3.16*!
Cc1cccc(S(=O)(=O)N2C[C@H](O)COC[C@@H]3O[C@H](CC(=O)Nc4ccccc4)CC[C@H]32)c1 | 1.37
COc1cccc(-c2ccc([C@@H]3[C@H]4CN(C(=O)c5ccncc5)CC(=O)N4[C@H]3CO)cc2)c1 | -10.8*
CN(C[C@H]1[C@H](c2ccccc2)[C@@H](CO)N1C(=O)C1CCC1)C(=O)c1ccccn1 | 0.155
CS(=O)(=O)N1CC(=O)N2[C@H](C1)[C@H](c1ccc(C#CCc3ccccc3)cc1)[C@@H]2CO | -3.39*
O=C(Nc1cccc(F)c1)N1CCCCN2[C@H](CO)[C@H](c3ccc(C#Cc4cccnc4)cc3)[C@H]2C1 | 0.827
CCC(=O)NC[C@H]1N[C@H](CO)[C@@H]1c1ccc(-c2ccccc2F)cc1 | -0.798
O=C(C1CCCCC1)N1CC(=O)N2[C@@H](CO)[C@H](c3ccc(C#Cc4cccc(F)c4)cc3)[C@@H]2C1 | 0.212
O=C(NCc1ccc2c(c1)OCO2)[C@H]1[C@H](CO)[C@H]2Cn3c(cccc3=O)[C@@H]1N2Cc1cncnc1 | 0.142
COCC#Cc1ccc([C@H]2[C@@H](CO)N3CCCCN(C(=O)COC)C[C@H]23)cc1 | 2.62
O=C(Cc1ccccn1)N[C@@H]1CC[C@@H](CCNS(=O)(=O)c2cccc(F)c2)O[C@@H]1CO | 0.108
COc1cccc(-c2ccccc2[C@@H]2[C@@H](C#N)N(C(=O)Cc3ccccc3)[C@H]2CO)c1 | -1.11
C[C@@H]1CN([C@@H](C)CO)C(=O)c2cc(/C=C/c3ccccc3)cnc2O[C@@H]1CN(C)S(=O)(=O)c1ccccc1F | -3.96*
CN(C[C@@H]1[C@@H](c2ccccc2)[C@H](CO)N1C(=O)c1ccccc1)C(=O)C1CCC1 | 1.38
CO[C@@H]1CC[C@H]2CCN(C)C(=O)[C@H](C)N(C)C(=O)c3cccc(C#N)c3OC[C@@H]1O2 | 0.707
CC=Cc1ccc2n(c1=O)C[C@@H]1[C@@H](CO)[C@H](C(=O)NCCCN(C)C)N(Cc3cocn3)[C@H]21 (mixture of isomers) | 0.784
CC(=O)NC[C@@H]1[C@@H](c2ccc(-c3ccccc3F)cc2)[C@H](CO)N1C(=O)C1CC1 | -2.78
SMILES | IDE exosite FP
O=C(Cc1ccccn1)N1CC2(C1)[C@@H](c1ccccc1)[C@@H](CO)N2C(=O)c1ccncc1 | -3.29*
N#C[C@@H]1[C@@H](c2ccccc2C2=CCCCC2)[C@H](CO)N1C(=O)c1ccccn1 | -0.706
CCCC#Cc1ccc([C@@H]2[C@@H](CO)N3CCCCN(S(C)(=O)=O)C[C@H]23)cc1 | 2.15
CCCC#Cc1ccc([C@H]2[C@H](CO)N3C(=O)CN(C(=O)c4ccccn4)C[C@@H]23)cc1 | 1.1
Cc1cccc(S(=O)(=O)N2C[C@@H]3N[C@H](C2)C3c2ccc(-c3ccccc3C)cc2)c1 (stereo not given in full) | -6.55*!
CCN(C[C@@H]1N[C@@H](CO)[C@@H]1c1ccc(-c2cccc(C#N)c2)cc1)C(=O)COC | 2.74
C[C@@H]1CC=CC[C@@H](c2cccc(Cl)c2)NC(=O)[C@H](Cc2ccccc2)N(C)C(=O)c2ccccc2O1 (mixture of isomers) | 0.755
C[C@H](O)C#Cc1ccc([C@@H]2[C@H](CO)N3CCCCN(C(=O)c4ccncc4)C[C@@H]23)cc1 | 2.58
CCCC#Cc1ccc([C@H]2[C@@H](CO)N3CCCCN(C(=O)NC4CCCC4)C[C@H]23)cc1 | -3.2*
Cc1ccccc1-c1ccc([C@@H]2[C@@H](CO)N3CCCCN(C(=O)Nc4ccc(F)cc4)C[C@@H]23)cc1 | 0.287
CC(C)CC#Cc1ccc([C@@H]2[C@H](CO)N3C(=O)CN(S(=O)(=O)c4ccccc4)C[C@@H]23)cc1 | 3.08
O=C(CC1CC1)N1CC(=O)N2[C@@H](CO)[C@H](c3ccc(C#Cc4ccccc4)cc3)[C@@H]2C1 | -11.2*
O=C(Nc1cccc(F)c1)N1CCCCN2[C@H](CO)[C@H](c3ccc(C#Cc4ccccc4)cc3)[C@H]2C1 | -1.02
COCC#Cc1ccc([C@@H]2[C@H]3CN(C(=O)COC)CCCCN3[C@H]2CO)cc1 | 0.849
O=C(CC1CC1)N1CC(=O)N2[C@H](C1)[C@@H](c1ccc(/C=C/c3ccccc3)cc1)[C@@H]2CO | -2.05
O=C(CN1CCOCC1)N1CC(=O)N2[C@@H](CO)[C@H](c3ccc(-c4ccccc4)cc3)[C@@H]2C1 | 1.49
N#C[C@H]1[C@@H](c2ccc(-c3ccncc3)cc2)[C@@H](CO)N1C(=O)C1CC1 | 1.28
CCC(=O)N1[C@H](CO)[C@H](c2ccccc2)C12CN(C(=O)c1ccc3c(c1)OCO3)C2 | 1.23
COc1cccc(C(=O)Nc2ccc3c(c2)C(=O)N(C)[C@@H]2CC[C@@H](CC(=O)N[C@H](C)c4ccccc4)O[C@H]2CO3)c1 | -1.63
N#C[C@@H]1[C@H](c2ccc(C3=CCCC3)cc2)[C@H](CO)N1C(=O)c1cccc(F)c1 | 0.75
COc1cccc(-c2ccc([C@@H]3[C@@H](CO)N4C(=O)CN(C(=O)c5ccncc5)C[C@H]34)cc2)c1 | 1.65
C/C=C/c1ccc([C@H]2[C@@H](CO)N(C(=O)C3CC3)[C@H]2CN(C)C(=O)CC)cc1 | 1.67
CCS(=O)(=O)Nc1ccc2c(c1)C(=O)N(C)[C@H]1CC[C@H](CC(=O)NCCCN3CCOCC3)O[C@@H]1CO2 | 0.446
CN(C)CC(=O)N1[C@H](CO)[C@H](c2ccccc2)C12CN(C(=O)c1ccc(F)cc1)C2 | 1.08
N#C[C@@H]1[C@H](c2ccc(C#Cc3ccccc3F)cc2)[C@@H](CO)N1C(=O)C1CC1 | 0.0819
N#C[C@@H]1[C@H](c2ccccc2C2=CCCCC2)[C@H](CO)N1S(=O)(=O)c1ccccc1 | 0.121
Cc1cccc(-c2ccc([C@@H]3[C@H]4CN(C(=O)NC(C)C)CCCCN4[C@H]3CO)cc2)c1 | -11.6*
